ClpP mod: qHTS Assay for Activators of ClpP. purified B. subtilis ClpP, FRET peptide cleavage, 20 min. 340,000 compounds, 1.9% hits. ATP-dependent Clp protease proteolytic subunit (Bacillus subtilis (strain 168)), P80244. Potency, µM (doses to about 57.5 µM); active = well fitted falling curve with a large enough effect; inconclusive = small, poorly fitted or top-dose-only effect; inactive = no such curve, though single readings can be large or run the other way; also: the source files actives as falling curves though it sought activators and does not explain the sign; nearly all actives have a fitted effect of over 65% in size
Target sequence (P80244 whole entry, looked up): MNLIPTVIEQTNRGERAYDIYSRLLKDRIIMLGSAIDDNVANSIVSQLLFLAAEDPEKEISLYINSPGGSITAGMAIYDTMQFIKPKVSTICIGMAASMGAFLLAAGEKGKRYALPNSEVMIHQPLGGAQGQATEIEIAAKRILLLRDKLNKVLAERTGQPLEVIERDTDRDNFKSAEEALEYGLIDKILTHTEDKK
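Purified B. subtilis ClpP, 10 microg/mL final in Tris/HCl pH8 with KCl, BSA, glycerol and Tween-20, cleaved an Abz/nitrotyrosine-quenched decapeptide. Fluorescence (ex 320, em 430) was read at 0 and 20 min at room temperature. Delta was normalized to 5.8 microM ADEP and DMSO/no-enzyme controls.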
IL1B secr inh: blocks inflammasome-driven IL-1 beta release | activity change, % at 57.5 µM | THP-1 LPS/ATP IL-1B secretion, AlphaLISA, 16 h; active compounds read low | 360,000 compounds, 4.7% hits | AID 743279; in the data active = activity change below about -50%; inconclusive = mostly about -30% to -49%
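Secreted IL-1B measured by AlphaLISA bead assay after 16 h compound exposure of THP-1 cells; compounds (final up to 57.5 uM) added 1 h before LPS (250 ng/mL) and ATP (1.25 mM) stimulation; lower signal means less secretion.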
TDP1 cell noCPT: qHTS for Inhibitors of human tyrosyl-DNA phosphodiesterase 1 (TDP1): qHTS in cells in absence of CPT | DT40 Tdp1-/- hTDP1 cells, no CPT, ATP luminescence, 48 h | Potency, µM (titrated, usually from 46.2 µM), actives largely listed as inhibitors | 420,000 compounds, 15% hits; also: nearly all actives have a fitted effect of over 55% in size
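Chicken DT40 Tdp1-/- cells stably complemented with human TDP1 were seeded at 400 cells/well with DMSO in place of 20 nM camptothecin. After compound pinning, cells grew at least 48 hr at 37 °C; viability read by CellTiter-Glo luminescence.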
DT40 TDP1 CPT: growth inhibition of DT40 Tdp1-/-;hTDP1 cells with camptothecin (screen for TDP1 inhibitors) | chicken DT40 Tdp1-/-;hTDP1 cells + 20 nM CPT, ATP luminescence, 48 h | Potency, µM (series often up to 46.2 µM), actives largely listed as inhibitors | 420,000 compounds, 12% hits | AID 686979; also: nearly all actives have a fitted effect of over 55% in size
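Cell growth measured by CellTiter-Glo luminescence after a minimum 48 h, 37 C compound exposure with 20 nM CPT in Tdp1-knockout DT40 cells stably expressing hTDP1, seeded 400/well; qHTS titration format.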
D3 ag: activates the human D3 dopamine receptor; P35462; D3R DiscoveRx beta-arrestin cells, luminescence, 90 min; max activation, %; 410,000 compounds, 0.58% hits; in the data active = max activation above about 30%
Target sequence (P35462 whole entry, looked up): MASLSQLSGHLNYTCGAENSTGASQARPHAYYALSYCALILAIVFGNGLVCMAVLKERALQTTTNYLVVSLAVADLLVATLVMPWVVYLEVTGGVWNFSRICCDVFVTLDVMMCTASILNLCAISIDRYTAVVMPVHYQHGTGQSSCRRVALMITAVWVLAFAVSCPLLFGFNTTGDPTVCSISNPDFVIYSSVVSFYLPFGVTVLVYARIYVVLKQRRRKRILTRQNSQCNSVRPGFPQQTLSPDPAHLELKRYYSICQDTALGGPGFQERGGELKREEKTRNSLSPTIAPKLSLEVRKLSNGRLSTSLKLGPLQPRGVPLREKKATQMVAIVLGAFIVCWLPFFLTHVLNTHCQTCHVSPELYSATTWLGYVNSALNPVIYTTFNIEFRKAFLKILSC
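Agonist-mode cell screen: cells plated at 1500/well and incubated overnight at 37 °C, then exposed to library compounds for 90 min at 37 °C. Detection reagent was added for 30–60 min at room temperature, and luminescence was read.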
DRD3 antagonist: blocks the human D3 dopamine receptor | P35462 | D3R cells, DiscoveRx beta-arrestin luminescence, antagonist mode; active compounds read low | max response, negative = inhibition, % | 360,000 compounds, 2.5% hits; in the data active = max response below about -50%; inconclusive = no clear call, values can overlap the other calls
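Cells expressing the human receptor were seeded at 1500 cells/well, incubated overnight at 37 degrees C in 5% CO2, then exposed to library compounds with dopamine controls for 90 minutes at 37 degrees C before luminescent detection.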
A number is an active result; . = inactive; ? = inconclusive; / = not tested or not shown. Compounds with a hit are over-represented: about 21% of the library has one in this group of screens. Unless noted, calls follow the shape of the dose curve; as a rule, active = well fitted inhibition curve with a large enough effect; inconclusive = small, poorly fitted or top-dose-only effect; inactive = flat fitted curve, though single readings scatter.

SMILES | ClpP mod | IL1B secr inh | TDP1 cell noCPT | DT40 TDP1 CPT | D3 ag | DRD3 antagonist
CCc1nc2c(OCCC3CCCCC3)cccn2c1N(C)C(=O)c1cccs1 | . | -54 | 21µM | 29µM | . | -101
CC(C)c1ccc(NC(=O)C2CCCN2S(=O)(=O)c2ccc3nc(-c4ccccc4)[nH]c3c2)cc1 (centres undefined) | . | / | 7.3µM | 10µM | . | /
Cc1ccc(-n2nc3c(N4CCC(C(=O)NC5CCC(C)CC5)CC4)nnc(C)c3c2C)cc1 (centres undefined) | ? | / | 20.6µM | 14.6µM | . | /
COc1ccc(CC(=O)NCc2nc3cccnc3n2Cc2ccc(C)cc2)cc1OC | . | / | ? | ? | . | /
CCS(=O)(=O)NCCNc1ccc([N+](=O)[O-])cc1 | / | . | . | . | . | .
Cc1coc2c(C)c3oc(=O)c(CCC(=O)N[C@H](C(=O)O)C(C)C)c(C)c3cc12 | . | . | . | . | . | .
Cn1c(=O)c2c(nc(SCC(=O)N3CCc4ccccc4C3)n2C)n(C)c1=O | . | . | . | . | . | .
CCN(CC)S(=O)(=O)c1cccc(C(=O)NCC2(N3CCOCC3)CCCCC2)c1 | . | . | ? | ? | . | .
COc1ccc(/C=N/NC(=O)c2nc(-c3ccccc3)cc(-c3ccccc3)n2)cc1O | . | -82 | 16µM | 13µM | . | .
Cc1cc(C(=O)CSc2nc(N)cc(=O)[nH]2)c(C)n1CC1CCCO1 (centres undefined) | / | . | 18.4µM | 16.4µM | . | .
CC(=O)Nc1ccc(NC(=O)C(c2ccccc2)N2Cc3ccccc3C2=O)cc1 (centres undefined) | . | / | . | . | . | /
CCOc1ccccc1N1CCN(S(=O)(=O)CC)CC1 | . | . | . | . | . | .
Cc1nc(C(=O)N2CCCC(N3CCN(c4ccccc4C)CC3)C2)cs1 (centres undefined) | . | . | ? | 15µM | . | .
CCc1ccc(N2CCN(CCNC(=O)Nc3ccccc3)CC2)cc1 | . | . | . | . | . | -71.9
Cc1nc(SCC(=O)Nc2ccc(F)cc2)c(C#N)c(C)c1CC(=O)c1ccc(Br)cc1 | . | . | ? | 16µM | . | .
CC(Sc1ncn[nH]1)C(=O)Nc1cc(C(F)(F)F)ccc1Cl (centres undefined) | . | . | . | . | . | .
CCN(CC)CCNC(=O)c1ccc(NC(=O)c2ccc(Cl)c(S(=O)(=O)N3CCCCCC3)c2)cc1 | / | -104 | ? | ? | . | ?
CC(C)c1ccccc1NC(=O)COC(=O)c1cc([N+](=O)[O-])ccc1N1CCOCC1 | / | . | 18µM | ? | . | .
CC(C)CC(=O)Nc1ccc(C(=O)COC(=O)CN2C(=O)NC3(CCCCC3C)C2=O)cc1 (centres undefined) | . | . | . | . | . | .
Cc1c(NC(=O)c2ccc(-c3ccc(F)cc3)o2)cccc1-c1nc2ncccc2o1 | . | / | 9.2µM | 4.6µM | . | /
CCC(SC1=NCCS1)C(=O)Nc1ccc(S(N)(=O)=O)cc1 (centres undefined) | . | . | . | . | . | .
CCc1ccc(CNC(=O)c2cc3n(n2)CCCN(Cc2ccccc2)C3=O)cc1 | . | / | ? | 16µM | . | /
O=[N+]([O-])c1cccc(/C=N/Nc2nc(NCc3ccccc3)nc(N3CCOCC3)n2)c1 | . | . | ? | 15µM | . | .
CCC(=O)NC(=S)Nc1cccc(Cl)c1N1CCCCC1 | . | . | 11µM | 11µM | . | .
COc1ccc(Cl)cc1Nc1cc(C)nc2ncnn12 | . | . | . | . | . | .
SMILES | ClpP mod | IL1B secr inh | TDP1 cell noCPT | DT40 TDP1 CPT | D3 ag | DRD3 antagonist
COc1ccc(CN(C)C(=O)c2cc(-c3ccc(OC)c(OC)c3)nc3ccccc23)c(OC)c1 | . | . | 18µM | 16µM | . | .
O=C(CSc1ccc(-c2cccs2)nn1)N1CCCCC1 | . | . | . | . | . | .
COc1ccc(-n2nnnc2C(c2cc3ccccc3o2)N2CCN(C/C=C/c3ccccc3)CC2)cc1 (centres undefined) | . | . | 15µM | 23µM | . | -98
CCOc1ccc(NC(=O)CSc2n[nH]c(=O)n2-c2ccccc2)cc1 | . | . | . | . | . | .
Cc1cccc(C(=O)N2CCCC(CCC(=O)N3CCN(c4ccccn4)CC3)C2)c1C (centres undefined) | . | . | ? | ? | . | .
CCN(CC)c1ccc(C=C2SC(=S)NC2=O)cc1 | . | . | ? | 13µM | . | .
O=C(Cn1ncc(Cl)c(Cl)c1=O)NC1CCS(=O)(=O)C1 (centres undefined) | . | . | 21µM | 23µM | . | .
COC(=O)CNC(c1ccccc1)c1cc(Br)ccc1NC(C)=O (centres undefined) | / | . | . | . | . | .
c1cncc(-c2cc(-n3ccnc3)ncn2)c1 | / | / | . | ? | / | /
COc1ccc(Br)cc1Cn1nnc(C(=O)Nc2cccc(SC)c2)c1N | ? | / | 23µM | 16µM | . | /
CCOc1ccc(CCNC(=O)c2ccc3c(c2)c(C)c(C)n3Cc2ccccc2)cc1OCC | ? | / | 13µM | 16µM | . | /
O=C(Cn1cc2c(n1)CCCC2)NCCCN1CCN(c2ccccc2F)CC1 | . | . | ? | ? | . | -83
Cc1nc2ccccc2n1CCOc1ccc(F)cc1 | . | . | 18µM | ? | . | .
COC(=O)c1ccccc1NC(=O)C1CCCC1 | . | . | . | . | . | .
OC[C@@H]1CN(Cc2ccc(F)cc2)C[C@H](n2cnc3c(Nc4ccccc4)ncnc32)O1 | . | . | ? | ? | . | .
CCN1CCN(C(=O)/C=C/c2c(F)cccc2Cl)CC1 | . | . | . | . | . | .
Cc1ccc(O)c(N=NC2=C(O)CC(C)(C)CC2=O)c1 | . | . | 8.2µM | 14.6µM | . | .
CCOC(=O)c1c(NC(=O)CN2CCN(C(=O)c3ccco3)CC2)sc(C(N)=O)c1C | . | . | 18µM | . | . | .
CN1CCc2c(sc3c2C(=O)NC(c2ccc(C(C)(C)C)cc2)N3)C1 (centres undefined) | . | / | 13µM | ? | . | /
O=C(CSc1ncc(S(=O)(=O)c2ccc(Br)cc2)c(=O)[nH]1)NCc1ccccc1Cl | . | / | . | . | . | /
COC(=O)C(=O)/C=C(\O)c1c(C)cc(C)cc1C | / | . | . | . | . | .
COC(=O)[C@]12CCCCC=C1N(CCc1ccc(OC)c(OC)c1)C(=O)[C@H](CC(=O)N1CCN(C(=O)c3ccco3)CC1)C2 | . | ? | ? | ? | . | .
